SW480 rereplic – induces DNA re-replication in SW480 colon adenocarcinoma cells; SW480 DNA re-replication, Hoechst DNA content imaging, 48 h; Potency, µM (highest dose often 46.1 µM), for inactives: top-dose re-replication activation, hits mostly activators; 1.8% of 340,000 active; further: % of control where 0% means no effect; nearly all actives have a fitted effect of over 55% in size
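Image-based read-out: total Hoechst fluorescence of nuclei (405 nm excitation, 500-530 nm emission), with hits raising the fraction of high-intensity nuclei. SW480 colon cells incubated 48 hr with compounds at 37 C.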
MCF10A rerep – DNA re-replication induction in MCF 10a cells | MCF 10A DNA re-replication, Hoechst nuclear intensity, 48 h | 2.9% of 350,000 active | AID 624296 | Potency, µM (top dose mostly 46.1 µM), for inactives: top-dose activity, positive = re-replication, usual class: activators; further: % of control where 0% means no effect; nearly all actives have a fitted effect of over 50% in size
ELG1 DNA repair – inhibitors of ELG1-dependent DNA repair in HEK293T cells | Potency, µM (doses to about 46.1 µM), inactives show at the highest dose activity change, negative = inhibition, most hits filed as inhibitors | 2.3% of 330,000 active | HEK293T ELG1-luciferase reporter, luminescence, 16 h; DNA damage induced by 5-fluorouridine; further: on the % scale 0 is the no-effect control and ±100 the full control effect; nearly all actives have a fitted effect of over 55% in size
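Cells (2,000 per well) received 5-fluorouridine plus test compound or DMSO and were incubated 16 hr at 37 °C, 5% CO2. Luciferase activity was read by luminescence 30 min after ONE-Glo addition; signal suppression marked inhibition of damage-induced ELG1 function.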
Gal4-VP16 FLuc – counter-screen for ROR gamma inhibitors: Gal4-VP16 reporter. Drosophila S2 Gal4-VP16 UAS-luciferase, luminescence, 20 h. Potency, µM (doses to about 53.6 µM), inactives show top-dose activity, negative = inhibition, usual class: inhibitors. 3.5% of 310,000 active. AID 2546;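 further: Gal4-VP16 expression switched on by copper sulfate through the metallothionein promoter; on the % scale 0 is the no-effect control and ±100 the full control effect; nearly all actives have a fitted effect of over 50% in size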
RORg inh – blocks mouse ROR gamma transcriptional activity; P51450; Drosophila S2 Gal4-RORgamma UAS-luciferase reporter, 20 h; 5.4% of 310,000 active; Potency, µM (doses to about 53.6 µM), for the others: at the highest dose activity change, negative = inhibition, usual class: inhibitors; further: on the % scale 0 is the no-effect control and ±100 the full control effect; nearly all actives have a fitted effect of over 60% in size
Target sequence (P51450 whole entry, looked up, the tested form may be a part): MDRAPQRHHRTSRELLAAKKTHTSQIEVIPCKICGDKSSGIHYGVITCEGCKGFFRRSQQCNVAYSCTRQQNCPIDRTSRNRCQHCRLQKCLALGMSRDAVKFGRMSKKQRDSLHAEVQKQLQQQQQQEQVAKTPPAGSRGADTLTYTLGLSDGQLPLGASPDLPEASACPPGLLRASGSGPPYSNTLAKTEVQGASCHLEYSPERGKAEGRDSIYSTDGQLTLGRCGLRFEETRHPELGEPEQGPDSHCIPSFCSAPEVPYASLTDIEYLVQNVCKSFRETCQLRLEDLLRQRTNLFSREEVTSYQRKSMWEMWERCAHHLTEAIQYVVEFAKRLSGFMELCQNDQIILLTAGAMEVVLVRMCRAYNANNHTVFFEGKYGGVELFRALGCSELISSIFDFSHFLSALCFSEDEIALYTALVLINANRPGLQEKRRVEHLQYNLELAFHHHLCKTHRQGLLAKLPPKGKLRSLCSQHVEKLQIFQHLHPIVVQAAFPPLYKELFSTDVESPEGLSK
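Luciferase reporter read in Schneider cells carrying Gal4-RORγ (mouse) and UAS-Photinus luciferase; cells given compound 1 h before 700 uM copper sulfate induction, then incubated 20 h at ambient temperature.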
* = called active by the depositor; u = inconclusive; x = no result shown; [ ] = remark or other dose. The list is not random: actives were taken first. Their share in the collection is about 10%. The call rests on the fitted dose curve; in most records, active means well fitted curve in the direction sought with a large enough effect; inconclusive means small, poorly fitted or top-dose-only effect, or another doubt; inactive means no such curve, though single readings can be large; an effect the other way counts as inactive or inconclusive. Potency means the concentration at half of the fitted maximal effect.

SMILES	SW480 rereplic	MCF10A rerep	ELG1 DNA repair	Gal4-VP16 FLuc	RORg inh
CC(C)C(=O)NC(=S)Nc1c(Cl)ccc2nsnc12	-12.0%	18.4µM*	-6.7%	-2.0%	12.6µM*
O=C1c2ccccc2C(=O)N1COc1ccc(S(=O)(=O)N2CCOCC2)cc1[N+](=O)[O-]	1.8%	2.0%	0.0%	-15.6%	-3.9%
Cc1ccc(C)c(C(=O)Nc2nc3ccccc3[nH]2)c1	-2.4%	16.9%	u	-4.3%	-30.2%
Cc1ccc(SCCC(=O)OCC(=O)Nc2ccc(C(N)=O)cc2)cc1	-3.2%	-5.3%	13.7%	x	x
Nc1cccc2c(=O)[nH]ccc12	x	x	x	-5.4%	1.2%
CC1CCN(C(=O)COC(=O)Cc2ccc(Br)cc2)CC1	-10.3%	-0.3%	21.5%	0.2%	9.5%
Cc1cccn2c(=O)c3cc(C(=O)NC4CCCC4)c(=N)n(C4CCCCC4)c3nc12	3.26µM*	25.5%	u	6.4%	1.1%
Cc1cc(/C=C2\Cc3ccccc3C2=O)c(C)n1-c1ccccc1	u	20.6µM*	u	u	-44.6%
N=c1oc2ccccc2cc1-c1nc(-c2ccccc2)cs1	13µM*	10.3µM*	u	-10.2%	u
CC(C)NC(=O)N1CCC2(CC1)CCN(C(=O)c1cccc(F)c1)CC2	x	x	x	6.0%	-19.8%
CCN(CC(=O)Nc1ccccc1OC)C(=O)COc1ccc2ccccc2c1	-14.3%	0.7%	-1.2%	-2.7%	0.1%
c1ccc2oc(-c3[nH]ncc3CN3CCSCC3)cc2c1	-7.2%	10.7%	-0.4%	-3.2%	-18.6%
COc1ccc(C=C2SC(=O)NC2=O)cc1OC	-4.8%	13.7%	x	x	x
COc1ccc(CCC(=O)OCC(=O)NCc2ccccc2)cc1	-0.4%	-2.5%	u	x	x
COc1cc2c(cc1OC)CN(C(=O)COc1ccc(C)c(C)c1)CC2	-4.1%	6.1%	18.4µM*	0.5%	14.1%
c1cc(SC2CCCCC2)cc(-c2nc3cnccn3c2NC2CCCCC2)c1	3.26µM*	5.8µM*	u	x	x
O=C(Nc1nnc(C2CC2)s1)C1Cc2ccccc2CN1S(=O)(=O)c1cccs1 (stereo unspecified)	-2.3%	u	-17.3%	u	1.41µM*
CC(C)N(C)Cc1nnnn1CC(=O)N(C)Cc1cccc(Cl)c1	-20.1%	-8.2%	12.6%	x	x
CN(C)c1nc(-c2ccccn2)nnc1-c1ccccc1	u	19.1%	u	1.2%	-27.5%
COc1ccc(-c2nnc(SCC(=O)N(C)C3CCS(=O)(=O)C3)n2N)cc1OC (stereo unspecified)	u	16.7%	15.0%	2.9%	-0.5%
Cn1c(NCc2ccccc2)nc2c1c(=O)n(Cc1ccc(Br)cc1)c(=O)n2C	-3.3%[9.22 µM]	u	20.6µM*	-26.4%	28.9%[10 µM]
Cc1ccc2[nH]c3c(=O)n(N)c(=O)[nH]c3c2c1	-29.0%	7.3%	6.7%	-5.9%	4.7%
Cc1cc(C)cc(-n2c(C)cc(C(=S)N3CCOCC3)c2C)c1	2.2%	0.1%	-14.4%	15.8µM*	3.16µM*
Cc1c(C)n2c(SCC(=O)N3CCOCC3)nnc2[nH]c1=O	0.1%	3.3%	19.3%	x	x
Cc1ccn2cc(-c3ccc(Br)cc3)nc2c1	35.3%	28.2%	u	u	8.91µM*
SMILES	SW480 rereplic	MCF10A rerep	ELG1 DNA repair	Gal4-VP16 FLuc	RORg inh
Cc1ccc(C(=O)Nc2ncn[nH]2)cc1	-1.8%	0.5%	9.7%	12.6µM*	u
N#Cc1c(-c2ccc(Cl)cc2)ccn2nc(C3CCCCC3)nc12	-0.5%	u	u	u	39.4%
Clc1cccc(CSc2nnc(-c3cccnc3)n2Cc2ccco2)c1	27.5%	19.9%	-16.2%	u	15.8µM*
O=C(NC(=S)Nc1cccc([N+](=O)[O-])c1)c1ccco1	-5.8%	0.0%	u	12.9%	-41.9%
Cc1ccc(NC(=O)CNCCCN2CCOCC2)cc1S(=O)(=O)N1CCCCC1	-1.3%	2.5%	6.5%	11.8%	-1.9%
CCC(=O)Nc1c(C#N)c2nc3ccccc3nc2n1-c1ccc(C)cc1	u	23.1µM*	x	x	x
COCCNc1nc2c(c(=O)n(C)c(=O)n2C)n1Cc1cccc(C(F)(F)F)c1	8.3%	6.7%	-12.8%	3.16µM*	-13.6%
Cn1c(NCc2ccco2)nc2c1c(=O)n(Cc1ccc(Cl)cc1Cl)c(=O)n2C	16.4µM*	u	u	-3.5%	-9.4%
COC(=O)Cc1ccc(NC(=S)Nc2ccccn2)cc1	-16.2%	5.4%	u	u	5.01µM*
c1ccc(N2CC3COc4ccccc4C3=N2)cc1 (stereo unspecified)	14.6µM*	13µM*	x	x	x
O=C(CNC(=O)c1ccccc1F)OC1CCOC1=O (stereo unspecified)	21.6%	-1.2%	28.2%	x	x
Cc1nn(C)cc1/C=N/NC(=S)Nc1ccc(Cl)cc1Cl	-2.6%	u	4.7%	2.82µM*	0.562µM*
COc1ccc(Cn2c(O)c(C=Nc3ccc(OC)cc3)c3ccccc3c2=O)cc1	-2.2%	-2.6%	-20.2%	-11.3%	3.2%
COc1cc2cc(CCCOC(=O)c3ccc(C#N)cc3)oc(=O)c2cc1OC	-13.0%	u	16.2%	x	x
Cc1nn(-c2cccc(C(F)(F)F)c2)c(Cl)c1/C=N/Nc1cccc(C(=O)O)c1	1.4%	1.5%	u	u	-19.5%
CCc1ccc(-n2c(C)cc(/C=N/NC(=O)c3ccncc3)c2C)cc1	-10.6%	8.9%	u	20µM*	7.08µM*
COc1ccccc1/C=C/C=N/n1c(COc2ccccc2)n[nH]c1=S	-2.6%	139.5%[0.0737 µM]	8.1%	-22.8%	3.55µM*
CCn1ccnc1CN(C)Cc1cn(-c2cc(C)ccc2C)nc1-c1ccccc1	-102.6%	14.4%	-18.5%	-3.4%	3.5%
Cc1ccc2c(c1)c1c3n2CCN[C@H]3CCC1	-3.5%	u	x	-5.5%	-22.3%
O=C(OC1Cn2c(=O)ccc(=O)n2C1)c1ccc([N+](=O)[O-])cc1	9.4%	-5.3%	-5.2%	-3.7%	-9.8%
NC(=O)c1sc2nc(N3CCCCC3)c3c(c2c1N)CCCC3	-1.7%	1.0%	u	-6.0%	-0.6%
COc1ccccc1-c1nnc(NC(=O)Cc2ccccc2)o1	-9.6%	-5.4%	3.9%	3.16µM*	2µM*
CCN(CC)CCCNC(=O)CSc1nc(C)cc(C)n1	1.0%	1.0%	-1.4%	-0.4%	3.3%
Cc1ccc2occ(/C=N/NC(=O)c3ccccc3O)c(=O)c2c1	18.4µM*	3.3%	u	0.2%	-23.4%
